From PubChem
LGR2 inh: blocks bursicon-induced cAMP signaling via Drosophila LGR2; inhibition, % at 9.99 µM; 380,000 tested, 0.35% active; AID 720647; HEK293 LGR2, CRE-luciferase, bursicon-stimulated, 4 h;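 active = drop in luminescence signal, shown as inhibition above about 50% in the replicate tests, limit read from the data, passing the limit was not always enough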;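 also: agonist challenge used bursicon conditioned medium at about half maximal strength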
aDG glyco act: alpha-DG glycosylation activation; Pro5-aDG cells, alpha-DG glycosylation AlphaScreen (IIH6); 0% Pro5, 100% B10-LARGE cell signal; activation, % at 10 µM; 360,000 tested, 0.22% active;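 active = activation of at least 8% versus controls, or a plate z-score of at least 8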;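 also: Pro5 are CHO cells carrying HIG-tagged alpha-DG that lacks glycosylation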
TWEAK Fn14 block: TWEAK-Fn14 signaling inhibition. 360,000 tested, 2% active. AID 1159606. TWEAK-stimulated Fn14 reporter cells, luciferase luminescence, 8 h. inhibition, % at 10 µM; in the data active = inhibition above about 50%
EBV LMP1 NFkB: reduces LMP1-driven NF-kappaB luciferase signal; LMP1-induced NF-kappaB luciferase reporter cells, luminescence; inhibition, % at 12.5 µM; 350,000 tested, 0.69% active; AID 504558; in the data active = inhibition above about 41%;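 also: 0% = neutral control wells and 100% = reference inhibitor control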
TROY NFkB inh: TROY signaling inhibition; Q293 LMP1-TROYcd NF-kB luciferase reporter, 4 h; inhibition, % at 10 µM; 360,000 tested, 0.98% active; AID 1347056;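 active = compounds whose plate-normalised and pattern-corrected inhibition of the luciferase reporter signal at the single screening dose is 50% or more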
HSP90 refold inh: blocks HSP90-mediated luciferase refolding in reticulocyte lysate; Rabbit reticulocyte lysate, luciferase refolding luminescence, 3 h; inhibition, % at 5.6 µM; 290,000 tested, 0.91% active; AID 1789;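 active = inhibition above the screen-wide mean plus 3 SD, computed separately per campaign, cut at about 16% in these data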;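 also: 0% = DMSO wells and 100% = 60 µM geldanamycin wells; inhibitors lower the luminescence because luciferase stays unfolded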
Starred values were filed as active, the others as inactive. Compounds with a hit are over-represented: about 2.6% of the library has one in this group of screens.

What do the screens show for `COc1ccc(C(=O)NC(=S)N2CCCC2)cc1`?
LGR2 inh: -12; aDG glyco act: 0; TWEAK Fn14 block: 10; EBV LMP1 NFkB: -7; TROY NFkB inh: -20; HSP90 refold inh: 2

How did CCOc1ccc(/C=C/c2c([N+](=O)[O-])c(=O)n(C)c(=O)n2C)cc1 do in these assays?
LGR2 inh: 18; aDG glyco act: 1; TWEAK Fn14 block: 21; EBV LMP1 NFkB: 7; TROY NFkB inh: 10; HSP90 refold inh: 6

What do the screens show for `S=C1NCN(CCc2ccccc2)CN1Cc1ccccc1`?
LGR2 inh: 5; aDG glyco act: 0; TWEAK Fn14 block: 96*; EBV LMP1 NFkB: -16; TROY NFkB inh: 13; HSP90 refold inh: 6

What do the screens show for `C[C@@H]1CN([C@@H](C)CO)C(=O)c2cc(NS(=O)(=O)c3cn(C)cn3)ccc2O[C@@H]1CN(C)C(=O)Nc1ccc(C(F)(F)F)cc1`?
LGR2 inh: 14

What do the screens show for `CCc1ccccc1NC(=O)N1CCCc2ccccc21`?
LGR2 inh: -10; aDG glyco act: 0; TWEAK Fn14 block: 53*; EBV LMP1 NFkB: 3; TROY NFkB inh: 78*; HSP90 refold inh: 0

What do the screens show for `COCC(=O)N1CC2(C1)[C@H](c1ccccc1)[C@H](CO)N2C(=O)c1ccncc1`?
LGR2 inh: 4

What do the screens show for `O=C(/C=C\Nc1ccc2c(c1)OCO2)c1ccc(Cl)s1`?
LGR2 inh: 35; aDG glyco act: 1; TWEAK Fn14 block: 53*; EBV LMP1 NFkB: -71; TROY NFkB inh: 16; HSP90 refold inh: 3

How did Cc1ccc(CNC(=O)CN2NS(=O)(=O)c3ccccc3C2=O)cc1 do in these assays?
LGR2 inh: 9; aDG glyco act: 0; TWEAK Fn14 block: -15; EBV LMP1 NFkB: -2; TROY NFkB inh: -17

What do the screens show for `O=C(C[C@H]1C[C@H]2c3cc(NC(=O)c4cccnc4)ccc3O[C@H]2[C@H](CO)O1)NCc1ccccc1`?
LGR2 inh: 9

How did N#Cc1ccc(-c2ccc3c(c2)[C@@H]2[C@@H](CCN2C(=O)C2CCCC2)[C@H](CO)N3)cc1 do in these assays?
LGR2 inh: -20

What do the screens show for `CO[C@@H]1CN(C)C(=O)c2ccc(NS(C)(=O)=O)cc2OC[C@H](C)N(C(=O)c2ccc3c(c2)OCO3)C[C@H]1C`?
LGR2 inh: -2

Results for COc1cccc(S(=O)(=O)N[C@H]2CC[C@H](CC(=O)NCc3ccc(Cl)cc3)O[C@@H]2CO)c1 ?
LGR2 inh: 16

Results for Cc1cc(Cl)c(S(=O)(=O)Nc2ccc3c(c2)OCCO3)cc1OCC(=O)NC1CCCCC1 ?
aDG glyco act: 0; TWEAK Fn14 block: 56*; EBV LMP1 NFkB: 10; TROY NFkB inh: 59*; HSP90 refold inh: 2

How did O=C(NC(=S)Nc1ccc(CN2CCOCC2)cc1)c1ccc(-c2cccc(Cl)c2)o1 do in these assays?
LGR2 inh: 67*; aDG glyco act: 0; TWEAK Fn14 block: 49; EBV LMP1 NFkB: 18; TROY NFkB inh: 58*; HSP90 refold inh: 4

Results for CC1CCCC(NC(=O)CCNC(=O)c2ccc([N+](=O)[O-])cc2)C1C (stereo not drawn) ?
LGR2 inh: 1; aDG glyco act: 0; TWEAK Fn14 block: 76*; EBV LMP1 NFkB: 0; TROY NFkB inh: -20; HSP90 refold inh: -1

What do the screens show for `CC(=O)N1[C@@H]2c3ccc(-c4cccc(F)c4)c(=O)n3C[C@H]1[C@H](CO)[C@H]2C(=O)NCCCN(C)C`?
LGR2 inh: -5

Results for COc1ccccc1Nc1ccc2nonc2c1[N+](=O)[O-] ?
LGR2 inh: 1; aDG glyco act: 0; TWEAK Fn14 block: 89*; EBV LMP1 NFkB: 8; TROY NFkB inh: -25; HSP90 refold inh: 3

What do the screens show for `COc1ccc(OC)c(NC(=O)c2cnc3ccccn3c2=O)c1`?
HSP90 refold inh: -1

What do the screens show for `Cc1noc(C)c1NC(=O)N(C)C[C@@H]1OCCCC[C@@H](C)Oc2ccc(NC(=O)NC3CCCCC3)cc2C(=O)N([C@H](C)CO)C[C@H]1C`?
LGR2 inh: 3

How did C[C@H](CO)N1C[C@H](C)[C@@H](CN(C)Cc2ccc(C(=O)Nc3ccccc3N)cc2)Oc2ccc(NC(=O)CCN3CCOCC3)cc2C1=O do in these assays?
LGR2 inh: -5

Results for O=C(CSc1nc2nc(-c3cccs3)cc(C(F)(F)F)c2c(=O)[nH]1)Nc1ccc(F)c(F)c1 ?
LGR2 inh: 4; aDG glyco act: 0; TWEAK Fn14 block: 70*; EBV LMP1 NFkB: -6; TROY NFkB inh: 49; HSP90 refold inh: 0

How did COc1cc(OC)c(OC)cc1/C=C1\CC(C)C/C(=C\c2cc(OC)c(OC)cc2OC)C1=O (stereo not drawn) do in these assays?
LGR2 inh: 16; aDG glyco act: 0; TWEAK Fn14 block: 64*; EBV LMP1 NFkB: 19; TROY NFkB inh: 37; HSP90 refold inh: -3

What do the screens show for `COc1ccc(-n2ncc(Cl)c(Cl)c2=O)cc1`?
LGR2 inh: 106*; aDG glyco act: 0; TWEAK Fn14 block: 98*; TROY NFkB inh: 56*; HSP90 refold inh: 0

What do the screens show for `OC[C@H]1[C@H](c2ccc(C#Cc3ccccc3)cc2)[C@@H]2CN(Cc3cncnc3)CCCCN12`?
LGR2 inh: -15

What do the screens show for `CC1(C)CC(=O)C2=C(C1)c1c(ccc3ccccc13)NC2c1ccc(C(=O)O)cc1` (stereo not drawn)?
LGR2 inh: -10; aDG glyco act: 0; TWEAK Fn14 block: 20; EBV LMP1 NFkB: -8; TROY NFkB inh: 12; HSP90 refold inh: 0

Results for O=C(C[C@H]1CC[C@H]2[C@@H](COC[C@@H](O)CN2Cc2cccc(C(F)(F)F)c2)O1)NCc1ccc(F)cc1 ?
LGR2 inh: 20

Results for O=C(CSCC(=O)Nc1ccccc1)N/N=C/c1c(O)ccc2ccccc12 ?
LGR2 inh: 24; aDG glyco act: 1; TWEAK Fn14 block: 12; EBV LMP1 NFkB: 51*; TROY NFkB inh: 6; HSP90 refold inh: -8

Results for O=c1oc2ccc(Br)cc2cc1-c1nc2ccccc2o1 ?
LGR2 inh: -25; aDG glyco act: 0; TWEAK Fn14 block: -23; EBV LMP1 NFkB: -4; TROY NFkB inh: -37; HSP90 refold inh: 2

Results for COc1ccccc1NC(=O)c1nn(C)c(C(=O)Nc2ccccc2OC)c1[N+](=O)[O-] ?
LGR2 inh: -2; aDG glyco act: 0; TWEAK Fn14 block: 4; EBV LMP1 NFkB: -13; TROY NFkB inh: 6; HSP90 refold inh: 1

How did COc1ccc(-c2nc3c4c(ncn3n2)-c2ccccc2CC42CCCC2)cc1 do in these assays?
LGR2 inh: -20; aDG glyco act: 0; TWEAK Fn14 block: 18; EBV LMP1 NFkB: 2; TROY NFkB inh: 2; HSP90 refold inh: -3

How did O=C(CNC(=O)c1cccs1)OCc1ccc(Br)cc1 do in these assays?
LGR2 inh: -1; aDG glyco act: 0; TWEAK Fn14 block: 0; EBV LMP1 NFkB: 10; TROY NFkB inh: 0; HSP90 refold inh: -4

How did c1ccc(-c2cc(-c3cc(-c4ccccc4)on3)no2)cc1 do in these assays?
LGR2 inh: 7; aDG glyco act: 0; TWEAK Fn14 block: -17; EBV LMP1 NFkB: -45; TROY NFkB inh: -54
